{"source": "PubChem BioAssay (EPA / NIEHS)", "note": "Calls of active or inactive are those of the source. The calls were made as follows: active = hit-call score of the fitted dose curve at least 0.9, where 1 is the maximum; inactive = score below 0.9."}
{"assay": "APR_HepG2_p53Act_24hr: Apredica 24-hour HepG2 Assay for p53 Activation (AID 2282913);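 also: p53 protein immunofluorescence averaged per cell in HepG2 with Hoechst nuclei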", "conditions": "high-content imaging, actives raise or lower the signal", "outline": "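HepG2 cells exposed 24 hr to compounds at 0.39–200 uM (10 concentrations, duplicate), final DMSO 0.5% v/v. After formaldehyde fixation and Triton permeabilization, p53 was immunolabeled (sheep anti-p53, Cy5 secondary) with Hoechst 33342 nuclear counterstain, then imaged by high-content fluorescence microscopy.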"}
{"smiles": "OCCO", "outcome": "inactive"}
{"smiles": "Cc1cc(F)ccc1-c1cc(N2CC[C@@H](O)[C@H]2CO)ncc1N(C)C(=O)C(C)(C)c1cc(C(F)(F)F)cc(C(F)(F)F)c1", "AC50": "94 µM (active)"}
{"smiles": "CC(O)CC(C)(C)O", "note": "(stereo not given)", "outcome": "inactive"}
{"smiles": "CC1(C)NC(=O)N(c2ccc([N+](=O)[O-])c(C(F)(F)F)c2)C1=O", "outcome": "inactive"}
{"smiles": "CCCCOC(=O)c1ccc(O)cc1", "outcome": "inactive"}
{"smiles": "Oc1ccccc1", "outcome": "inactive"}
{"smiles": "CC(C)(C)c1cc(/C=C2\\SC(N)=NC2=O)cc(C(C)(C)C)c1O", "AC50": "61.7 µM (active)"}
{"smiles": "O=C=NCCCCCCN=C=O", "outcome": "inactive"}
{"smiles": "NCc1cccc(C2CCN(C(=O)c3ccc(C#Cc4ccccc4F)o3)CC2)c1", "AC50": "16.4 µM (active)"}
{"smiles": "CN(C)C(=O)C1(N2CCCCC2)CCN(CC[C@@]2(c3ccc(Cl)c(Cl)c3)CN(C(=O)c3ccccc3)CCO2)CC1", "AC50": "22.9 µM (active)"}
{"smiles": "Cc1occc1C(=O)Nc1ccc(C(=O)N2CCC(F)(F)/C(=C\\C(=O)N3CCC(N4CCCCC4)CC3)c3ccccc32)cc1", "outcome": "inactive"}
{"smiles": "COc1cc(C(=O)NC2CCN(C)CC2)ccc1Nc1ncc2c(n1)N(C1CCCC1)CC(F)(F)C(=O)N2C", "outcome": "inactive"}
{"smiles": "O=C(O)Cc1cc(I)c(Oc2ccc(O)c(I)c2)c(I)c1", "outcome": "inactive"}
{"smiles": "Cc1oc2c(NC(=O)c3c(Cl)cccc3Cl)cccc2c1C(C)(C)O", "outcome": "inactive"}
{"smiles": "O=CCCCC=O", "outcome": "inactive"}
{"smiles": "CC[C@H](NC(=O)c1cc(F)ccc1NS(=O)(=O)c1cccc2cccnc12)c1ccccc1", "outcome": "inactive"}
{"smiles": "O=c1ccc2ccccc2o1", "outcome": "inactive"}
{"smiles": "c1ccc(C[n+]2cccc3ccccc32)cc1", "outcome": "inactive"}
{"smiles": "O=C(OCCCCCCOC(=O)c1ccccc1)c1ccccc1", "outcome": "inactive"}
{"smiles": "CCCCCCCCN(C)CCCCCCCC", "outcome": "inactive"}
{"smiles": "Cc1ncc(CO)c(CO)c1O", "outcome": "inactive"}
{"smiles": "Oc1ccc2ccccc2c1", "outcome": "inactive"}
{"smiles": "CCCCCCCCCCCC[N+](C)(C)C", "AC50": "49.5 µM (active)"}
{"smiles": "c1ccc2ccccc2c1", "outcome": "inactive"}
{"smiles": "CCCCCCCC[Si](OCC)(OCC)OCC", "outcome": "inactive"}
{"smiles": "OC12N=C(c3ccccc3)SC1Cc1cc(Cl)ccc12", "note": "(stereo not given)", "outcome": "inactive"}
{"smiles": "CN1C(=O)N(c2ccccc2Br)Cc2cnc(Nc3ccc4c(c3)OCC(CO)O4)nc21", "note": "(stereo not given)", "AC50": "4 µM (active)"}
{"smiles": "CC(C)(C)c1csc(-c2cc3cc(OCc4ccccc4CC(=O)O)ccc3o2)n1", "outcome": "inactive"}
{"smiles": "CN(C[C@@H](CC[N+]12CCC(C3CCCCC3)(CC1)CC2)c1ccc(Cl)c(Cl)c1)C(=O)c1cc(C(F)(F)F)cc(C(F)(F)F)c1", "AC50": "18.3 µM (active)"}
{"smiles": "CCCCCCCCCCCO", "AC50": "107 µM (active)"}
{"smiles": "Clc1cc(Cl)c2c(c1)N=C1CCCCCN1C2", "outcome": "inactive"}
{"smiles": "O=C(O)Cn1c(=O)n(Cc2ccc(Br)cc2F)c(=O)c2ccc(Cl)cc21", "outcome": "inactive"}
{"smiles": "CC[C@@H]1C[C@H](N(Cc2cc(C(F)(F)F)cc(C(F)(F)F)c2)C(C)=O)c2cc(C(F)(F)F)ccc2N1C(=O)OC(C)C", "outcome": "inactive"}
{"smiles": "CCCCCCCCOC(=O)c1cc(O)c(O)c(O)c1", "AC50": "43.3 µM (active)"}
{"smiles": "CC/C(=C(/CC)c1ccc(O)cc1)c1ccc(O)cc1", "AC50": "33.8 µM (active)"}
{"smiles": "c1ccc2n[nH]nc2c1", "outcome": "inactive"}
{"smiles": "Cc1cn([C@H]2C[C@H](N=[N+]=[N-])[C@@H](CO)O2)c(=O)[nH]c1=O", "outcome": "inactive"}
{"assay": "APR_HepG2_CellCycleArrest_72hr: Apredica 72-hour HepG2 Assay for Cell Cycle Arrest (AID 2282914)", "conditions": "high-content imaging, actives raise or lower the signal", "outline": "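HepG2 cells were exposed to compounds at 0.39–200 uM (0.5% v/v DMSO final, duplicates) for 72 hr, fixed in 3.7% formaldehyde, permeabilized and stained with Hoechst 33342. Nuclear DNA content was quantified by high-content imaging; gain or loss of signal was fitted bidirectionally against DMSO.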"}
{"smiles": "OCCO", "outcome": "inactive"}
{"smiles": "Cc1cc(F)ccc1-c1cc(N2CC[C@@H](O)[C@H]2CO)ncc1N(C)C(=O)C(C)(C)c1cc(C(F)(F)F)cc(C(F)(F)F)c1", "outcome": "inactive"}
{"smiles": "CC(O)CC(C)(C)O", "note": "(stereo not given)", "outcome": "inactive"}
{"smiles": "CC1(C)NC(=O)N(c2ccc([N+](=O)[O-])c(C(F)(F)F)c2)C1=O", "outcome": "inactive"}
{"smiles": "CCCCOC(=O)c1ccc(O)cc1", "outcome": "inactive"}
{"smiles": "Oc1ccccc1", "outcome": "inactive"}
{"smiles": "CC(C)(C)c1cc(/C=C2\\SC(N)=NC2=O)cc(C(C)(C)C)c1O", "outcome": "inactive"}
{"smiles": "O=C=NCCCCCCN=C=O", "outcome": "inactive"}
{"smiles": "NCc1cccc(C2CCN(C(=O)c3ccc(C#Cc4ccccc4F)o3)CC2)c1", "outcome": "inactive"}
{"smiles": "CN(C)C(=O)C1(N2CCCCC2)CCN(CC[C@@]2(c3ccc(Cl)c(Cl)c3)CN(C(=O)c3ccccc3)CCO2)CC1", "AC50": "67.3 µM (active)"}
{"smiles": "Cc1occc1C(=O)Nc1ccc(C(=O)N2CCC(F)(F)/C(=C\\C(=O)N3CCC(N4CCCCC4)CC3)c3ccccc32)cc1", "outcome": "inactive"}
{"smiles": "C[C@]12CC[C@@H]3c4ccc(O)cc4CC[C@H]3[C@@H]1CCC2=O", "outcome": "inactive"}
{"smiles": "COc1cc(C(=O)NC2CCN(C)CC2)ccc1Nc1ncc2c(n1)N(C1CCCC1)CC(F)(F)C(=O)N2C", "outcome": "inactive"}
{"smiles": "O=C(O)Cc1cc(I)c(Oc2ccc(O)c(I)c2)c(I)c1", "outcome": "inactive"}
{"smiles": "Cc1oc2c(NC(=O)c3c(Cl)cccc3Cl)cccc2c1C(C)(C)O", "outcome": "inactive"}
{"smiles": "O=CCCCC=O", "outcome": "inactive"}
{"smiles": "CC[C@H](NC(=O)c1cc(F)ccc1NS(=O)(=O)c1cccc2cccnc12)c1ccccc1", "outcome": "inactive"}
{"smiles": "O=c1ccc2ccccc2o1", "outcome": "inactive"}
{"smiles": "c1ccc(C[n+]2cccc3ccccc32)cc1", "AC50": "36.8 µM (active)"}
{"smiles": "O=C(OCCCCCCOC(=O)c1ccccc1)c1ccccc1", "outcome": "inactive"}
{"smiles": "CCCCCCCCN(C)CCCCCCCC", "outcome": "inactive"}
{"smiles": "Cc1ncc(CO)c(CO)c1O", "outcome": "inactive"}
{"smiles": "Oc1ccc2ccccc2c1", "outcome": "inactive"}
{"smiles": "CCCCCCCCCCCC[N+](C)(C)C", "outcome": "inactive"}
{"smiles": "c1ccc2ccccc2c1", "AC50": "0.0357 µM (active)"}
{"smiles": "CCCCCCCC[Si](OCC)(OCC)OCC", "AC50": "0.03 µM (active)"}
{"smiles": "OC12N=C(c3ccccc3)SC1Cc1cc(Cl)ccc12", "note": "(stereo not given)", "outcome": "inactive"}
{"smiles": "CN1C(=O)N(c2ccccc2Br)Cc2cnc(Nc3ccc4c(c3)OCC(CO)O4)nc21", "note": "(stereo not given)", "AC50": "5.09 µM (active)"}
{"smiles": "CC(C)(C)c1csc(-c2cc3cc(OCc4ccccc4CC(=O)O)ccc3o2)n1", "outcome": "inactive"}
{"smiles": "CN(C[C@@H](CC[N+]12CCC(C3CCCCC3)(CC1)CC2)c1ccc(Cl)c(Cl)c1)C(=O)c1cc(C(F)(F)F)cc(C(F)(F)F)c1", "outcome": "inactive"}
{"smiles": "CCCCCCCCCCCO", "outcome": "inactive"}
{"smiles": "Clc1cc(Cl)c2c(c1)N=C1CCCCCN1C2", "outcome": "inactive"}
{"smiles": "O=C(O)Cn1c(=O)n(Cc2ccc(Br)cc2F)c(=O)c2ccc(Cl)cc21", "outcome": "inactive"}
{"smiles": "CC[C@@H]1C[C@H](N(Cc2cc(C(F)(F)F)cc(C(F)(F)F)c2)C(C)=O)c2cc(C(F)(F)F)ccc2N1C(=O)OC(C)C", "outcome": "inactive"}
{"smiles": "CCCCCCCCOC(=O)c1cc(O)c(O)c(O)c1", "AC50": "8.95 µM (active)"}
{"smiles": "CC/C(=C(/CC)c1ccc(O)cc1)c1ccc(O)cc1", "AC50": "31.3 µM (active)"}
{"smiles": "c1ccc2n[nH]nc2c1", "outcome": "inactive"}
{"smiles": "Cc1cn([C@H]2C[C@H](N=[N+]=[N-])[C@@H](CO)O2)c(=O)[nH]c1=O", "AC50": "46.3 µM (active)"}
